From PubChem BioAssay (Tox21)
Where “and” joins values, the source holds several entries; their conditions need not be identical. Equal entries are not always repeated. Inconclusive results are not listed. A call without a number means that no potency is given here. The source holds several records for some structures; these can differ, active in one and inactive in another. Calls of active or inactive are those of the source. Unless noted, the call rests on the fitted dose curve.

How the values were obtained:
[1] = Nuclear factor erythroid 2-related factor 2/antioxidant responsive element (Nrf2/ARE) small molecule agonists: qHTS cell viability counter screen in human keratinocytes (AID 1919968; active means well fitted curve in the direction sought with a large enough effect in the repeat runs; an effect the other way counts as inactive or inconclusive; further: nearly all actives have a fitted effect of over 55% in size)
Procedure, shortened: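 Cells of the KeratinoSens line were plated at 1,500 per well and left for 5 h before compound transfer from DMSO stocks. After a 23 h incubation (37 C, 5% CO2), CellTiter-Fluor was added. Signal was taken as fluorescence intensity 1 h later.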

[2] = target: Gonadotropin-releasing hormone receptor (Homo sapiens) (UniProt P30968); assay: Human gonadotropin-releasing hormone receptor (GnRHR) small molecule agonists, calcium flux assay in GnRHR-HEK293 cells (AID 1920063); further: nearly all actives have a fitted effect of over 35% in size
Chain of Gonadotropin-releasing hormone receptor (Homo sapiens) (P30968 whole entry, looked up): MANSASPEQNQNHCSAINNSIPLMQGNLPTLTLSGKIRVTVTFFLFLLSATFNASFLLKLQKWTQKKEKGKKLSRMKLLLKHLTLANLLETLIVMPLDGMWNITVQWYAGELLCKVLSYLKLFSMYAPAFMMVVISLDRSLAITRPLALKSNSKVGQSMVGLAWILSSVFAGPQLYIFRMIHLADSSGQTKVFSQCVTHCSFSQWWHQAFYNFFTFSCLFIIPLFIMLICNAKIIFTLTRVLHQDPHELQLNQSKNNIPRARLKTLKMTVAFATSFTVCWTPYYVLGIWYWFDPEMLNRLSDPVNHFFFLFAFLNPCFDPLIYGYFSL
Procedure, shortened: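 Compounds dissolved in DMSO are pin-transferred onto dye-loaded GnRHR-HEK293 cells, which were seeded 18 h before at 37 C/5% CO2. Calcium signal is read as fluorescence intensity at 1 s intervals for 3 min.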

[3] = p53 small molecule agonists, cell-based qHTS assay with human liver microsomes (AID 1963577);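 further: p53 response element beta-lactamase reporter cells with liver microsomes plus NADPH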
Procedure, shortened: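 Metabolically competent format: test substances, human liver microsomes and NADPH (both 0.5 mg/mL final) incubated with p53RE-bla cells 16 h at 37 C. Beta-lactamase reporter signal then quantified by fluorescence.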

[4] = p53 small molecule agonists, cell-based qHTS assay with rat liver microsomes (AID 1963578)
Procedure, shortened: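 Each plate received p53RE-bla cells, then compound, then rat liver microsomes and NADPH (both 0.5 mg/mL final). Plates were held 16 h at 37 C, and beta-lactamase activity was detected with LiveBLAzer over 2 h.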

[5] = p53 small molecule agonists, cell-based qHTS assay with human liver microsomes: qHTS cell viability counter screen (AID 1963579); further: nearly all actives have a fitted effect of over 45% in size
Procedure, shortened: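 Tox21 library compounds, delivered from DMSO stocks, were tested on p53RE-bla cells together with 0.5 mg/mL human liver microsomes and 0.5 mg/mL NADPH (final) over 16 h at 37 C; CellTiter-Glo luminescence served as the cytotoxicity measure.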

[6] = p53 small molecule agonists, cell-based qHTS assay with rat liver microsomes: qHTS cell viability counter screen (AID 1963580); further: nearly all actives have a fitted effect of over 45% in size
Procedure, shortened: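 Cytotoxicity counter screen: intracellular ATP measured by CellTiter-Glo luminescence in the same wells as the beta-lactamase reporter read, on HCT-116 p53RE-bla cells exposed 16 h at 37 C to compounds with rat liver microsomes and NADPH, each 0.5 mg/mL final.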

[7] = p53 small molecule agonists, cell-based qHTS assay: qHTS cell viability counter screen (AID 1963581); further: nearly all actives have a fitted effect of over 45% in size
Procedure, shortened: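 ATP content measured by luminescence in HCT-116 p53RE-bla cells treated 16 h at 37 C, same wells as the reporter screen.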

[8] = p53 small molecule agonists, cell-based qHTS assay (AID 1963582; active means well fitted activation curve with a large enough effect in the signal ratio in the repeat runs, not every such curve was filed as active; the % refers to the signal ratio)
Procedure, shortened: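 16 h compound exposure (37 C) of p53 response element–bla cells, preceded by 5 h recovery at 37 C/5% CO2; read-out via LiveBLAzer B/G FRET substrate, 2 h RT, fluorescence intensity.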

[9] = target: 5-hydroxytryptamine receptor 2A (Homo sapiens) (UniProt P28223); assay: 5-hydroxytryptamine receptor 2A (HTR2A) small molecule antagonists, cell-based qHTS assay (AID 1963586); further: nearly all actives have a fitted effect of over 45% in size; further: potency means the concentration at half of the fitted maximal effect
Chain of 5-hydroxytryptamine receptor 2A (Homo sapiens) (P28223 whole entry, looked up): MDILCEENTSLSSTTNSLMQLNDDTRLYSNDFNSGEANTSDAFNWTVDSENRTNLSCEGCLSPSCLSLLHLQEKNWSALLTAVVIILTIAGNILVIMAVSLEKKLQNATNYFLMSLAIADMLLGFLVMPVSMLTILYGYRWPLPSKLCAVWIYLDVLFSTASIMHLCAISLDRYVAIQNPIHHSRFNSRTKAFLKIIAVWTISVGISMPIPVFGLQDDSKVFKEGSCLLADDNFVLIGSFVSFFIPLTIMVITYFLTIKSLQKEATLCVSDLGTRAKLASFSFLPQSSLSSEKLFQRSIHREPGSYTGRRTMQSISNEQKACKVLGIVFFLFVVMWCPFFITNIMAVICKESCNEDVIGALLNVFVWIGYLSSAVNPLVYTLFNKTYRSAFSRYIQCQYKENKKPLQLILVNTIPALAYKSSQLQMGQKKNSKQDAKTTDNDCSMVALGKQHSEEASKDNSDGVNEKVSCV
Procedure, shortened: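 CHO cells stably expressing human HTR2A were plated for 18 h at 37 C, then loaded with calcium dye for 1 h. Compounds were preincubated 5 min at room temperature before DOI (4 nM solution) was added. Kinetic fluorescence was read for 3 min.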

[10] = target: 5-hydroxytryptamine receptor 2A (Homo sapiens) (UniProt P28223); assay: 5-hydroxytryptamine receptor 2A (HTR2A) small molecule agonists, cell-based qHTS assay (AID 1963587); further: nearly all actives have a fitted effect of over 30% in size
Procedure, shortened: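 CHO cells stably expressing human HTR2A, plated 18 h, loaded with calcium dye 1 h at 37 C. Agonist mode: compounds added and intracellular calcium fluorescence recorded kinetically for 2 min at 1 sec intervals.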

[11] = target: Muscarinic acetylcholine receptor M1 (Homo sapiens) (UniProt P11229); assay: Cholinergic receptor muscarinic 1 (CHRM1) small molecule antagonists, cell-based qHTS assay (AID 1963588); further: nearly all actives have a fitted effect of over 40% in size
Chain of Muscarinic acetylcholine receptor M1 (Homo sapiens) (P11229 whole entry, looked up): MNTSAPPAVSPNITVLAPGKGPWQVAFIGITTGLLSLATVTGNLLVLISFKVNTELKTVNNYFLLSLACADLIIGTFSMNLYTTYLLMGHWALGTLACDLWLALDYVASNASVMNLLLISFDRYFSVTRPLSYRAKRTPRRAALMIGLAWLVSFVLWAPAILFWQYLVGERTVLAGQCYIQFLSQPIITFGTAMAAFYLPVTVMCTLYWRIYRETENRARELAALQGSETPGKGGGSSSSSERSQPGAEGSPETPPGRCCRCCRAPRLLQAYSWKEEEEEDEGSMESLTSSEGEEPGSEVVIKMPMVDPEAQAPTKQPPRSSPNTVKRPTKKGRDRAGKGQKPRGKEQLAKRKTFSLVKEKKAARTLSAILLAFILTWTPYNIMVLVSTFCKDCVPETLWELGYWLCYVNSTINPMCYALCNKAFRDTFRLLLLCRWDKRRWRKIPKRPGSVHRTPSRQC
Procedure, shortened: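 Compounds were tested at 15 concentrations in three independent runs. Dye-loaded CHRM1-CHO cells were exposed 5 min at room temperature before stimulation by acetylcholine added at 50nM. Intracellular calcium was read kinetically on FDSS for 3 min.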

[12] = target: Muscarinic acetylcholine receptor M1 (Homo sapiens) (UniProt P11229); assay: Cholinergic receptor muscarinic 1 (CHRM1) small molecule agonists, cell-based qHTS assay (AID 1963589); further: nearly all actives have a fitted effect of over 35% in size
Procedure, shortened: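 Homogeneous fluorescence calcium flux, agonist mode. Human M1-expressing CHO cells; compound dosed at 15 concentrations, three independent runs; signal sampled every 1 sec.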

[13] = cAMP Responsive Elements (CRE) small molecule agonists, cell-based qHTS assay (AID 1963590)
Procedure, shortened: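 HEK 293T cells stably bearing CRE-bla were plated at 2,000 cells per well and rested 18 h. Compounds, positive controls or DMSO were added for 3 h at 37 C. LiveBLAzer B/G substrate was then loaded for 2 h at room temperature.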

[14] = cAMP Responsive Elements (CRE) small molecule antagonists, cell-based qHTS assay (AID 1963591; active means well fitted inhibition curve with a large enough effect in the signal ratio in the repeat runs, not every such curve was filed as active; the % refers to the signal ratio)
Procedure, shortened: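 First, CRE-bla HEK293T cells settled 18 h at 37 C. Next, compound and 0.25 uM final NKH477 were applied for 3 h. Last, LiveBLAzer B/G substrate was loaded for 2 h at room temperature.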

[15] = target: Beta-2 adrenergic receptor (Homo sapiens) (UniProt P07550); assay: Adrenergic beta2 receptor (ADRB2) small molecule antagonists, cell-based qHTS assay (AID 1963592); further: series mostly up to about 92 µM; nearly all actives have a fitted effect of over 50% in size
Chain of Beta-2 adrenergic receptor (Homo sapiens) (P07550 whole entry, looked up): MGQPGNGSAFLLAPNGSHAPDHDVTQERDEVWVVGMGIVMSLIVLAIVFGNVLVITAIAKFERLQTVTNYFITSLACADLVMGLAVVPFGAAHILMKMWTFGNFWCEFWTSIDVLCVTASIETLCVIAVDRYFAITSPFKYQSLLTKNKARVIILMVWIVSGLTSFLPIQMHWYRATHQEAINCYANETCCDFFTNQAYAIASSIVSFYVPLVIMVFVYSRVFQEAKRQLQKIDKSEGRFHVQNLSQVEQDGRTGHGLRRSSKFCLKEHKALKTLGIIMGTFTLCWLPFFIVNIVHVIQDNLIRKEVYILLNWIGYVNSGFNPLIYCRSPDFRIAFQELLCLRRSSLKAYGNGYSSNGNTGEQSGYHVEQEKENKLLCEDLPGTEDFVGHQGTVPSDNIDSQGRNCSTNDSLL
Procedure, shortened: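 Assay format: CHO-ADRB2 cells, 18-20hr seeding at 37C/5% CO2, then compound plus 1nM isoproterenol agonist mix for 0.5hr RT. Homogeneous time-resolved fluorescence cAMP detection after 1hr, expressed as 665/615 nm ratio.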

[16] = target: Beta-2 adrenergic receptor (Homo sapiens) (UniProt P07550); assay: Adrenergic beta2 receptor (ADRB2) small molecule agonists, cell-based qHTS assay (AID 1963593);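 further: CHO cells stably overexpressing human ADRB2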
Procedure, shortened: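 CHO cells stably over-expressing ADRB2 were plated overnight at 37C, then dosed with compounds plus a stimulation mix containing 100uM IBMX and 25uM Ro-20-1724 for 0.5hr at room temperature. cAMP was measured by HTRF competition, 1hr.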

[17] = target: D(2) dopamine receptor (Homo sapiens) (UniProt P14416); assay: Dopamine D2 receptor (DRD2) small molecule agonists, cell-based qHTS assay (AID 1963594); further: nearly all actives have a fitted effect of over 35% in size
Chain of D(2) dopamine receptor (Homo sapiens) (P14416 whole entry, looked up): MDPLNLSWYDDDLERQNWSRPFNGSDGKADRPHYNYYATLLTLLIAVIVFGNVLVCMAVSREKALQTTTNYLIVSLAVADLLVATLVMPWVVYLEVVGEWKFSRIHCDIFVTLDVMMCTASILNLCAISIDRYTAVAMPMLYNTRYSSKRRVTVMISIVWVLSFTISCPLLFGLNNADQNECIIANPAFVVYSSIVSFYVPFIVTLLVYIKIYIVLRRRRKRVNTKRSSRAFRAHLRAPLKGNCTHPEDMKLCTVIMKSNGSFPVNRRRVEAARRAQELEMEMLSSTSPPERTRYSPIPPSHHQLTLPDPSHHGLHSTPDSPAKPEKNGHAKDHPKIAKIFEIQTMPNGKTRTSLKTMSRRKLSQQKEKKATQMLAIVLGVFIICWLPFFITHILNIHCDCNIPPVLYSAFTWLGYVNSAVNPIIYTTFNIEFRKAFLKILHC
Procedure, shortened: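 HEK293 cells stably expressing human DRD2, pre-treated with PDE inhibitor Ro20-1724 (0.1 mM final) and compound 10 min at room temperature, then stimulated with NKH477 (200nM […]) for 30 min. cAMP read by HTRF (665/620 nm).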

[18] = target: D(2) dopamine receptor (Homo sapiens) (UniProt P14416); assay: Dopamine D2 receptor (DRD2) small molecule antagonists, cell-based qHTS assay (AID 1963595; active means well fitted inhibition curve with a large enough effect in the signal ratio in the repeat runs, with a control signal flat; the % refers to the signal ratio)
Procedure, shortened: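 In this cell-based antagonist screen, compounds act for 10 min at room temperature before a 30 min challenge with 12 nM quinpirole and 200 nM NKH477. cAMP is quantified by HTRF competition in DRD2-HEK293 cells containing 0.1 mM Ro20-1724.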

[19] = target: KiSS-1 receptor (Homo sapiens) (UniProt Q969F8); assay: Human kisspeptin (KISS1R) small molecule agonists, calcium flux assay in KISS1R-HEK293 cells (AID 1920064; active means well fitted curve in the direction sought with a large enough effect in the repeat runs; an effect the other way counts as inactive or inconclusive)
Chain of KiSS-1 receptor (Homo sapiens) (Q969F8 whole entry, looked up): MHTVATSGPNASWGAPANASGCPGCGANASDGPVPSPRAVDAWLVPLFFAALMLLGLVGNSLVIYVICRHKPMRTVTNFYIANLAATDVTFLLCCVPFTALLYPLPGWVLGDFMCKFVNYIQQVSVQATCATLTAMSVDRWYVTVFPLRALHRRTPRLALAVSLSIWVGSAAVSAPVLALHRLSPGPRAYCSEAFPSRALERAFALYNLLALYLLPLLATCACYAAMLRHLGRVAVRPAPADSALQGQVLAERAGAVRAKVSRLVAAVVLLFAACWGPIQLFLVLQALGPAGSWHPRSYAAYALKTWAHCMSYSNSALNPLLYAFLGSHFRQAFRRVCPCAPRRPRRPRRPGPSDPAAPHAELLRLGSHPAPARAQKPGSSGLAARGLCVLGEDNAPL
Procedure, shortened: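 Cell line: HEK293, stable human KISS1R. Dye loading 1 h at 37 C after 18 h culture. Read: kinetic fluorescence, 480/540 nm, 3 min at 1 s intervals.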

[20] = G protein-coupled receptor (GPCR) small molecule agonists, calcium flux assay: HEK293 wild type cell line counter screen (AID 1920065)
Procedure, shortened: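 Tox21 10K compounds, 15 concentrations each in triplicate, pin-transferred in DMSO onto dye-loaded cells; kinetic read at 480/540 nm for 3 min, 1 s intervals.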

| SMILES | Potency [1] | Potency [2] | Potency [3] | Potency [4] | Potency [5] | Potency [6] | Potency [7] | Potency [8] | Potency [9] | Potency [10] | Potency [11] | Potency [12] | Potency [13] | Potency [14] | Potency [15] | Potency [16] | Potency [17] | Potency [18] | Potency [19] | Potency [20] |
| --- | --- | --- | --- | --- | --- | --- | --- | --- | --- | --- | --- | --- | --- | --- | --- | --- | --- | --- | --- | --- |
| Nc1ccc(S(=O)(=O)c2ccc(N)cc2)cc1 | inactive | inactive | inactive | inactive | inactive | inactive | inactive | inactive | inactive | inactive | inactive | inactive | inactive | inactive | inactive | inactive | inactive | inactive | – | – |
| O=C(O)C(=O)O | inactive | inactive | – | – | – | inactive | inactive | – | inactive | inactive | inactive | inactive | inactive | inactive | inactive | – | – | inactive | inactive | – |
| CN(C)CCCN | inactive | inactive | – | inactive | inactive | inactive | inactive | – | inactive | inactive | inactive | inactive | inactive | inactive | inactive | inactive | – | inactive | – | inactive |
| O=Cc1ccc(CO)o1 | inactive | inactive | inactive | inactive | inactive | inactive | inactive | – | – | – | inactive | inactive | inactive | inactive | inactive | inactive | – | inactive | – | inactive |
| OC(CCl)CCl | inactive | inactive | inactive | inactive | inactive | inactive | inactive | inactive | inactive | inactive | inactive | inactive | inactive | inactive | inactive | – | inactive | inactive | – | inactive |
| O=C(c1ccccc1)C(O)c1ccccc1 (stereo not given) | inactive | inactive | – | – | inactive | inactive | – | – | inactive and 729 nM (active) | inactive | inactive | – | inactive | inactive | inactive | inactive | – | inactive | – | inactive |
| CCOc1ccc(NC(C)=O)cc1 | inactive | inactive | inactive | inactive | inactive | inactive | inactive | inactive | – | – | – | – | inactive | – | inactive | inactive | inactive | inactive | – | inactive |
| O=C1CCCCCN1 | inactive | – | inactive | inactive | inactive | inactive | inactive | inactive | inactive | inactive | inactive | inactive | inactive | inactive | inactive | – | inactive | inactive | inactive | inactive |
